# FBW7 act: human FBW7 E3 ligase activation, primary screen. Q969H0. AlphaScreen FBW7–phospho-cyclin E peptide binding, activator screen. normalized activity (activation), % at 26.1 µM. 650,000 tested, 0.13% active. AID 1259310; in the data active = normalized activity above about 1.9%;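 also: purified mutant Fbw7 with reduced substrate affinity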
# GPR151 activ: activates the human receptor GPR151 | PathHunter beta-arrestin GPR151 cells, luminescence | 650,000 tested, 1% active | activation, % at 11.2 µM; in the data active = activation above about 4.9%;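 also: 0% = median of compound wells and 100% = cells with positive control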
# MITF primary: human MITF inhibition, primary screen; O75030; AlphaScreen MITF homodimerization, bead proximity signal; inhibition, % at 2.6 µM; 650,000 tested, 0.91% active; AID 1259374; in the data active = inhibition above about 50%;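 also: 0% = vehicle wells with protein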
# Target sequence (O75030 whole entry, looked up): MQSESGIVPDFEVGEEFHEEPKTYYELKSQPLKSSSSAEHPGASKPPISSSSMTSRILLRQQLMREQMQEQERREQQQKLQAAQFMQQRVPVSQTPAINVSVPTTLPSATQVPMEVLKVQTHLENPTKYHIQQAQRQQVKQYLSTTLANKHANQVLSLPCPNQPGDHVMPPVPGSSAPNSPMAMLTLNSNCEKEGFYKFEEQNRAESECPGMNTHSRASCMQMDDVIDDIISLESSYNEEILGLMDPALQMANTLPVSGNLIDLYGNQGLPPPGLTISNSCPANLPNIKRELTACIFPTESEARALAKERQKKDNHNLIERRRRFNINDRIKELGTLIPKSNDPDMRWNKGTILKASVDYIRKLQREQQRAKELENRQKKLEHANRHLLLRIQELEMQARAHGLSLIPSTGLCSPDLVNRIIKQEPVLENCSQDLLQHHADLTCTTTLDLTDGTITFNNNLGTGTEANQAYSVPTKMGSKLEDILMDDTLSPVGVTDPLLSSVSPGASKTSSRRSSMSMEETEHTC
# TEAD-YAP block: TEAD-YAP interaction inhibition | HEK-TIYL cells, TEAD-Gal4/YAP UAS-luciferase luminescence | inhibition, % at 9.12 µM | 640,000 tested, 1.4% active | AID 1259422; in the data active = inhibition above about 32%;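 also: 0% = median of test compound wells and 100% = reference inhibitor wells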
# GPR151 conf act: human GPR151 activation, confirmation screen. shares compounds with GPR151 activ. GPR151 PathHunter beta-arrestin cells, luminescence, 90 min; % of EA-reagent control over plate median. 6,700 tested, under 10 active. activation, % at 11.2 µM;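 active = mean percent activation across replicates above the confirmation screen cutoff of 4.91%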
# GPR119 ag: counter-screen for GPR151 activators: effect on human GPR119; shares compounds with GPR151 activ; AID 1508611; 6,700 tested, 0.3% active; activation, % at 11.2 µM; GPR119 PathHunter beta-arrestin cells, luminescence, 90 min; 0 = compound-well median, 100 = enzyme-acceptor control;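 active = mean percent activation in the counterscreen above 29.09%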;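 also: counterscreen on off-target GPR119 to flag nonselective hits from the GPR151 activator screen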
# Starred values were filed as active, the others as inactive; nt = no result shown. Shown are actives, neighbours in structure and some others; about 3.4% of the full set was active somewhere.
SMILES,FBW7 act,GPR151 activ,MITF primary,TEAD-YAP block,GPR151 conf act,GPR119 ag
CCN(CC)CCNc1nc2c(c(=O)n(C)c(=O)n2C)n1CC(O)COc1ccc(OC)cc1 (centres undefined),0,1,0,-5,nt,nt
CCn1c(=NC(=O)c2ccco2)sc2cccc(OC)c21,0,5.0*,-2,7,0,-2
CCc1ccccc1-n1c(C)c(C)n2c3c(=O)n(CC)c(=O)n(C)c3nc12,0,5.1*,4,8,1,3
CC(C)C1=NOC(C(=O)N2CCC(CO)(Cc3cccc(C(F)(F)F)c3)CC2)C1 (centres undefined),0,5.2*,-3,-7,1,14
CC(C)n1cnc2c(NCc3cccc(C(F)(F)F)c3)nc(Nc3ccncc3)nc21,0,5.9*,20,2,0,3
CC(C)(C)c1ccc(C2CC(=O)NC3=C2C(=O)CCC3)cc1 (centres undefined),0,0,4,-10,nt,nt
Oc1ccc(Sc2ccc(O)cc2)cc1,0,0,3,-2,nt,nt
O=C1NC2(CCN(Cc3ccc(F)c(F)c3)CC2)Oc2ccccc21,0,1,2,-1,nt,nt
CC(C)NC(=O)C1CCN(C(=O)N2CCOc3ccccc32)CC1,0,-1,0,-4,nt,nt
Cc1c(NC(=O)c2cc(-c3cccc(Br)c3)nc3ccccc23)c(=O)n(-c2ccccc2)n1C,1,0,1,10,nt,nt
Cc1nc2sccn2c(=O)c1CCN1CCC(=C(c2ccc(F)cc2)c2ccc(F)cc2)CC1,0,0,28,0,nt,nt
O=C(NCc1ccc(F)cc1)c1cc(-c2ccccc2Cl)nc2ccccc12,0,17*,2,8,1,16
CN(C)C(=O)CN1CCN(c2nc3nonc3nc2N2CCCCCC2)CC1,0,4.9*,8,3,0,5
COc1ccc(C2Oc3c(OC)cccc3C3CC(c4ccco4)=NN32)cc1OC (centres undefined),0,7.6*,2,-65,-1,-2
Cn1cc(OCc2ccc(F)cc2)c(=O)cc1C(=O)N1CCN(c2ccccc2F)CC1,0,0,14,3,nt,nt
CC1CCN(CCCC(=O)c2ccc(F)cc2)CC1,0,0,10,7,nt,nt
CCOCCn1c(=NC(=O)c2ccco2)sc2cc(C)ccc21,0,5.8*,-7,-47,1,4
COCCn1c(C)cc(C(=O)CSc2nc(C)c(C)c(C)n2)c1C,0,1,6,-5,nt,nt
FC1(F)C(F)(F)C(F)(F)C2(F)C(F)(F)C(F)(F)C(F)(F)C(F)(F)C2(F)C1(F)F (centres undefined),0,5.1*,1,3,0,-6
CCn1c(SCC(=O)c2ccccc2)nc2c(c1=O)SC(C)C2 (centres undefined),0,5.3*,7,10,0,5
CCOC(=O)c1ccc(Nc2ncnc3c2cnn3C)cc1,0,-1,10,-17,nt,nt
O=C(C1CCCCC1)N1CCC(c2nc3ccccc3[nH]2)CC1,0,5.8*,4,-4,1,9
COc1cc(NS(=O)(=O)c2ccc(Nc3nc(-c4c(C)nc5ccccn45)cs3)cc2)nc(OC)n1,1,0,10,1,nt,nt
CCCNc1nc(Nc2ccccc2)nc2c1ncn2Cc1ccc(C(F)(F)F)cc1,0,-2,9,4,nt,nt
COc1ccc(CNc2ccc3ncc(-c4ccc(OC)cc4)n3n2)cc1,0,5.5*,-14,22,0,-2
SMILES,FBW7 act,GPR151 activ,MITF primary,TEAD-YAP block,GPR151 conf act,GPR119 ag
O=C1c2ccc([N+](=O)[O-])cc2C(=O)N1c1c[nH]c(=O)[nH]c1=O,-2,5.1*,1,9,0,1
CCn1c(=O)c2ccccc2n2c(SCC(N)=O)nnc12,0,6.3*,0,-2,0,5
CCC(C)(C)C1CCc2c(sc(NC(=O)c3ccccc3OC)c2C(N)=O)C1 (centres undefined),0,8.1*,-3,-3,0,5
CCOC(=O)c1c(NC(=O)C(CC)Oc2ccccc2)sc(C(C)=O)c1C (centres undefined),0,2,3,7,nt,nt
COc1cccc(-c2nc(C(N)=O)c3[nH]c(=O)n(-c4ccccc4OC)c3n2)c1,1,2,13,0,nt,nt
O=C(N/N=C/c1cc([N+](=O)[O-])ccc1O)C12CC3CC(CC(C3)C1)C2,0,5.1*,0,4,0,7
O=C(NCSc1ncccn1)c1ccccc1,0,7.6*,-10,-4,-1,-15
COc1ccc(S(=O)(=O)Nc2ccc(OC)c(Cl)c2)cc1C,0,1,11,15,nt,nt
O=C(CNC(=O)c1cccc(F)c1)N/N=C/c1cc(I)ccc1O,0,5.0*,8,12,0,3
COc1cccc(S(=O)(=O)Nc2ccc(Cl)c(C(F)(F)F)c2)c1,0,7.1*,3,1,1,-1
CCN(CC)c1nc(NC2CCN(Cc3ccccc3)CC2)nc(N2CCOCC2)n1,0,5,3,2,nt,nt
O=C(NCc1cccc(C(F)(F)F)c1)C1CCN(c2ccc(Nc3ccccc3)nn2)CC1,0,1,1,-1,nt,nt
CN1C(=O)S/C(=C\C=C\c2ccco2)C1=O,0,1,44,-20,nt,nt
COCCCN1C(=O)c2ccc(C(=O)Oc3ccc(C(C)(C)C)cc3)cc2C1=O,1,5.2*,8,3,1,-3
Cc1ccc(-c2nnc(-c3ccc(C)cc3)o2)cc1,0,2,3,-51,nt,nt
CCOc1ccc(CC(=O)NCCc2c(C)[nH]c3c(C)ccc(F)c23)cc1OCC,0,6.5*,2,-3,-1,-12
Cc1c(Cl)cccc1NC(=O)CC(C)S(=O)(=O)c1ccc2c(c1)SCC(=O)N2 (centres undefined),0,0,3,6,nt,nt
CCc1ccccc1NC(=O)c1cc2c(=O)n3cccc(C)c3nc2n1C,1,0,8,9,nt,nt
CCOC(=O)C1=C(C)OC(N)=C(C#N)C1c1ccccc1C(F)(F)F (centres undefined),0,7.1*,3,0,0,-5
O=C(Nc1ccc([N+](=O)[O-])cn1)C1CCCCC1,0,9.2*,12,-4,-1,-10

# Assay outcomes deposited in PubChem by The Scripps Research Institute Molecular Screening Center.
